Test results from ChEMBL document CHEMBL1961873, “Compounds: GSK PKIS; Assays: Nanosyn kinase panel” (2012).

Legend:
[1] = molecular target: 5'-AMP-activated protein kinase catalytic subunit alpha-2 (Homo sapiens) (UniProt P54646); details: at 1 µM
[2] = molecular target: T1, NUAK family SNF1-like kinase 1 (Homo sapiens) (UniProt O60285); details: at 0.1 µM
T1 sequence (whole entry): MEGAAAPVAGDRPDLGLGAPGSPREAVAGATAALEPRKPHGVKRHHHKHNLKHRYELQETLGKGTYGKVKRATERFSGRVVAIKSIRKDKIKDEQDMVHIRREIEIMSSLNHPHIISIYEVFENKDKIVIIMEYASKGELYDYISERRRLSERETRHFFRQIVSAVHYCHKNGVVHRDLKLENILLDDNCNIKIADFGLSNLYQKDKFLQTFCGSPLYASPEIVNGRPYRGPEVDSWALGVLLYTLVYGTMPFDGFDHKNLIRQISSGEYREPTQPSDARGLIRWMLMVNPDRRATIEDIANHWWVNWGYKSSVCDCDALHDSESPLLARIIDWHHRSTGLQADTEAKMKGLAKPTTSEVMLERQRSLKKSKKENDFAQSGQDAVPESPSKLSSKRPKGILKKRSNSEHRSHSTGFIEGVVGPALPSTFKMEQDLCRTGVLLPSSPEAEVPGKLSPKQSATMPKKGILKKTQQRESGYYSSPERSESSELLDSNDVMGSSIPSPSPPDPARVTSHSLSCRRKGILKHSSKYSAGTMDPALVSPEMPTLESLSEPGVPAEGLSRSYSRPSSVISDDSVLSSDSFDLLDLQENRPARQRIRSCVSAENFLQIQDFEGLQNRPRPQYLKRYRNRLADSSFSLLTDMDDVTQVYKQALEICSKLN

[3] = molecular target: T1, NUAK family SNF1-like kinase 1 (Homo sapiens); details: at 1 µM
[4] = molecular target: T2, Serine/threonine-protein kinase BRSK1 (Homo sapiens) (UniProt Q8TDC3); details: at 0.1 µM
T2 sequence (whole entry): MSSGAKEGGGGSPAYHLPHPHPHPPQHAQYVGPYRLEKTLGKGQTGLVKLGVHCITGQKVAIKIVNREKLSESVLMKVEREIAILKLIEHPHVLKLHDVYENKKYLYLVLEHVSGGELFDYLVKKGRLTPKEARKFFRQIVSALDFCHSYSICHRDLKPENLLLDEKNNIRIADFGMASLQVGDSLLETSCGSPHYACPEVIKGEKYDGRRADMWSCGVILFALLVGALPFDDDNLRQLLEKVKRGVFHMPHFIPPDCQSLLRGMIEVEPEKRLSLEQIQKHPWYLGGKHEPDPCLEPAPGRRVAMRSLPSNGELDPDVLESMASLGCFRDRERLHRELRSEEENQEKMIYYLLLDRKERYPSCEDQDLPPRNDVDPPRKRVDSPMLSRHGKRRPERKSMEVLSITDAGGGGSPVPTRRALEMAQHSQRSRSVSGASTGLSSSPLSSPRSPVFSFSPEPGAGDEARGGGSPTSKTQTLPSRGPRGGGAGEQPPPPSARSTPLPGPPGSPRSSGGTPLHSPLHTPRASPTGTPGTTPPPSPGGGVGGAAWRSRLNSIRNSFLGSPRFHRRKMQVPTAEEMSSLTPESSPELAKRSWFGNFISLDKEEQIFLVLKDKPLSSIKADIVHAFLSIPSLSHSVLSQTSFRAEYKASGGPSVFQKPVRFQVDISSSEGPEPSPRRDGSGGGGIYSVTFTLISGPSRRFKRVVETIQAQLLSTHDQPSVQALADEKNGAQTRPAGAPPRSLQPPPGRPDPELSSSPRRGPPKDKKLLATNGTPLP

[5] = molecular target: T2, Serine/threonine-protein kinase BRSK1 (Homo sapiens); details: at 1 µM
[6] = molecular target: T3, Serine/threonine-protein kinase BRSK2 (Homo sapiens) (UniProt Q8IWQ3); details: at 0.1 µM
T3 sequence (whole entry): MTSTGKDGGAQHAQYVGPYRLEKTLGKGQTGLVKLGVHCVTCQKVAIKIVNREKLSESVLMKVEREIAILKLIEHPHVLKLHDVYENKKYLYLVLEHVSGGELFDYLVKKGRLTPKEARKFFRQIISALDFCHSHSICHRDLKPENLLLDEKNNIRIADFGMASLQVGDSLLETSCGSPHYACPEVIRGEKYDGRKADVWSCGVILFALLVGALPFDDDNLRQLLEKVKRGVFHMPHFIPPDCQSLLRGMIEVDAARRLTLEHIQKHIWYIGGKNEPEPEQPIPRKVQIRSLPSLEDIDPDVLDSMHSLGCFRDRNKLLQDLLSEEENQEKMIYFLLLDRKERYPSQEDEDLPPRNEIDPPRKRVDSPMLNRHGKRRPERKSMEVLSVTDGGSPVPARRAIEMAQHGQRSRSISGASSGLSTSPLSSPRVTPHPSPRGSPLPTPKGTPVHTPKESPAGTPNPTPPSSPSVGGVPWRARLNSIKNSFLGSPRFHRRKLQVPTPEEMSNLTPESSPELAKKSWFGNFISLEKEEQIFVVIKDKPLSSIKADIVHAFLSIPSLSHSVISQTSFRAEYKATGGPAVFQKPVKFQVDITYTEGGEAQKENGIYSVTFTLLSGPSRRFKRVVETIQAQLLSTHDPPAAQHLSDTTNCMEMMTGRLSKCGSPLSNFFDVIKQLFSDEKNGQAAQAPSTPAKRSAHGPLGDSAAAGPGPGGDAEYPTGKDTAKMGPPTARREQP

[7] = molecular target: T3, Serine/threonine-protein kinase BRSK2 (Homo sapiens); details: at 1 µM
[8] = molecular target: Calcium/calmodulin-dependent protein kinase type 1D (Homo sapiens) (UniProt Q8IU85); details: at 0.1 µM
[9] = molecular target: Calcium/calmodulin-dependent protein kinase type 1D (Homo sapiens) (UniProt Q8IU85); details: at 1 µM
[10] = molecular target: Calcium/calmodulin-dependent protein kinase type II subunit alpha (Homo sapiens) (UniProt Q9UQM7); details: at 0.1 µM
[11] = molecular target: Calcium/calmodulin-dependent protein kinase type II subunit alpha (Homo sapiens) (UniProt Q9UQM7); details: at 1 µM
[12] = molecular target: Calcium/calmodulin-dependent protein kinase type II subunit delta (Homo sapiens) (UniProt Q13557); details: at 0.1 µM
[13] = molecular target: Calcium/calmodulin-dependent protein kinase type II subunit delta (Homo sapiens) (UniProt Q13557); details: at 1 µM
[14] = molecular target: T4, Calcium/calmodulin-dependent protein kinase type IV (Homo sapiens) (UniProt Q16566); details: at 0.1 µM
T4 sequence (whole entry): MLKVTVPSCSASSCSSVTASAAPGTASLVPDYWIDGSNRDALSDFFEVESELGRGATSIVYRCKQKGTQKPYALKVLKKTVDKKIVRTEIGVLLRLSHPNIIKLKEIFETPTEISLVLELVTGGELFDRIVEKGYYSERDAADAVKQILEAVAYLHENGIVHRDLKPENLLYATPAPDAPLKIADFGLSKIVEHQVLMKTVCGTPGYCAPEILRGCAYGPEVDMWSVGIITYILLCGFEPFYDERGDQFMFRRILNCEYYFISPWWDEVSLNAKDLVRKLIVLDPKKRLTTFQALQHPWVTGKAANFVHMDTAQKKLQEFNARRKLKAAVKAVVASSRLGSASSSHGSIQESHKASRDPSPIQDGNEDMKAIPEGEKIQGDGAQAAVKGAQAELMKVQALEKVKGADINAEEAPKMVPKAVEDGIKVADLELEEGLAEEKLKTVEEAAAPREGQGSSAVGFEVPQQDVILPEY

[15] = molecular target: T4, Calcium/calmodulin-dependent protein kinase type IV (Homo sapiens); details: at 1 µM
[16] = molecular target: T5, Serine/threonine-protein kinase Chk1 (Homo sapiens) (UniProt O14757); details: at 0.1 µM
T5 sequence (whole entry): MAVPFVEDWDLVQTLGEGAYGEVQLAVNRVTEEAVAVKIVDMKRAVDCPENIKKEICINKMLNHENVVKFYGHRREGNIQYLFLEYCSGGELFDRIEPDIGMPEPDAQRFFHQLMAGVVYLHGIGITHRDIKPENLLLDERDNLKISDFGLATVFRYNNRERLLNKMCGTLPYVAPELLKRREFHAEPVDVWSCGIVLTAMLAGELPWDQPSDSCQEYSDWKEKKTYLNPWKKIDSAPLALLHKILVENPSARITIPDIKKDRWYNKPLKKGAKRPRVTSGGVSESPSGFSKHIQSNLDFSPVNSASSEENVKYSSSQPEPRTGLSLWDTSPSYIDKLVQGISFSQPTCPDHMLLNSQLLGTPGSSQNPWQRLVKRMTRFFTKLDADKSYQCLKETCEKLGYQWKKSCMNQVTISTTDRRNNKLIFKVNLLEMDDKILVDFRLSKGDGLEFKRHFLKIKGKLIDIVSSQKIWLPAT

[17] = molecular target: T5, Serine/threonine-protein kinase Chk1 (Homo sapiens); details: at 1 µM
[18] = molecular target: Serine/threonine-protein kinase Chk2 (Homo sapiens) (UniProt O96017); details: at 0.1 µM
[19] = molecular target: Serine/threonine-protein kinase Chk2 (Homo sapiens) (UniProt O96017); details: at 1 µM
[20] = molecular target: Death-associated protein kinase 1 (Homo sapiens) (UniProt P53355); details: at 0.1 µM;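 further: reported figure is the mean inhibition of DAPK1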
Sequence of Death-associated protein kinase 1 (Homo sapiens) (P53355 whole entry, looked up): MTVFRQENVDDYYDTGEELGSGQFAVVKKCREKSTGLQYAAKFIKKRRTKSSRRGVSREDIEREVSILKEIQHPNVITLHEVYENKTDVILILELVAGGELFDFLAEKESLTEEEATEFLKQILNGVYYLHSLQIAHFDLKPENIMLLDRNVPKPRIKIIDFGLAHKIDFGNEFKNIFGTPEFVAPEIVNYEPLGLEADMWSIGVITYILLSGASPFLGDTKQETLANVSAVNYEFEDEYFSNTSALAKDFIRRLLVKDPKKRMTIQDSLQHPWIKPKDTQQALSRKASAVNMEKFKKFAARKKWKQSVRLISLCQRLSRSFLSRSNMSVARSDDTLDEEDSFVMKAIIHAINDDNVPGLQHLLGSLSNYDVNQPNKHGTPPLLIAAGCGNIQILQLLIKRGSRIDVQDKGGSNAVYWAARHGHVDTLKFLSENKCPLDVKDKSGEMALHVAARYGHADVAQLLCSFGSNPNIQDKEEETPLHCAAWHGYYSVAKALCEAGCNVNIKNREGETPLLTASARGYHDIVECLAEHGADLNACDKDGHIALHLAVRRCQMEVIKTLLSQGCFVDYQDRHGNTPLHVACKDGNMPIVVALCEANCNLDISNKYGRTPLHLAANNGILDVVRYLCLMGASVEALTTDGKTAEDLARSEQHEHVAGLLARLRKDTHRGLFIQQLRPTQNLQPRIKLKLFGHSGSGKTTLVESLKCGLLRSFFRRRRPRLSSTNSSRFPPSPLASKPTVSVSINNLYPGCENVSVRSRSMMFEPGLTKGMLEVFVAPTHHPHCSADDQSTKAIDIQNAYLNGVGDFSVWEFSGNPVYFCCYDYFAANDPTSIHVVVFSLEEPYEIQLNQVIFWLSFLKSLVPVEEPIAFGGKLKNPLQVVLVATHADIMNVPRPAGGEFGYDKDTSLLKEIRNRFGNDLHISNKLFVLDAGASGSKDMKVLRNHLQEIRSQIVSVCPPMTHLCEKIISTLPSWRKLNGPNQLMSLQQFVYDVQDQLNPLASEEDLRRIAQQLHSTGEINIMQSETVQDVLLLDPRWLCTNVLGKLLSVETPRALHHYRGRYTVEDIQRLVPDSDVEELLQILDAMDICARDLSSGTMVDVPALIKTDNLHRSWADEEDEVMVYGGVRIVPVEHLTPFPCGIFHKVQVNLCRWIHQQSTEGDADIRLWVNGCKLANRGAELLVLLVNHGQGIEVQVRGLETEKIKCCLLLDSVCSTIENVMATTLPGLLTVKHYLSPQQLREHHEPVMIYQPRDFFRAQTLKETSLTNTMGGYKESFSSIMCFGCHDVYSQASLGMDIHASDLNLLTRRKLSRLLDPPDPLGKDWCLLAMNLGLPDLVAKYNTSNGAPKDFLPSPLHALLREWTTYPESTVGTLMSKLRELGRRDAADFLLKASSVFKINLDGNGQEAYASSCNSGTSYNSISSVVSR

Sequence of Calcium/calmodulin-dependent protein kinase type II subunit alpha (Homo sapiens) (Q9UQM7 whole entry): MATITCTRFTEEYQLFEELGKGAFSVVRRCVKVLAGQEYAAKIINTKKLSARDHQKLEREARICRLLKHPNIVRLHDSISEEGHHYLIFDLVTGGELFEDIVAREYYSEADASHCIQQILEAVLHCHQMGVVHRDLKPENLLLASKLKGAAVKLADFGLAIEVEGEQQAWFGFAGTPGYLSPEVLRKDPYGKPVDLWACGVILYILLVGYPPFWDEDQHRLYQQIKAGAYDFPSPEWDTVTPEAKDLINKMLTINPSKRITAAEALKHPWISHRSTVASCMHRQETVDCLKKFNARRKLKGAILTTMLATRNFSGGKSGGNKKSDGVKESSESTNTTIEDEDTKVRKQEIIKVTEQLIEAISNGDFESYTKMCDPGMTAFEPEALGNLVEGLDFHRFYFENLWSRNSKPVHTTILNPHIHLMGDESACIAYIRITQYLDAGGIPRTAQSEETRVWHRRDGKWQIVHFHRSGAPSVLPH
Sequence of Calcium/calmodulin-dependent protein kinase type 1D (Homo sapiens) (Q8IU85 whole entry, looked up): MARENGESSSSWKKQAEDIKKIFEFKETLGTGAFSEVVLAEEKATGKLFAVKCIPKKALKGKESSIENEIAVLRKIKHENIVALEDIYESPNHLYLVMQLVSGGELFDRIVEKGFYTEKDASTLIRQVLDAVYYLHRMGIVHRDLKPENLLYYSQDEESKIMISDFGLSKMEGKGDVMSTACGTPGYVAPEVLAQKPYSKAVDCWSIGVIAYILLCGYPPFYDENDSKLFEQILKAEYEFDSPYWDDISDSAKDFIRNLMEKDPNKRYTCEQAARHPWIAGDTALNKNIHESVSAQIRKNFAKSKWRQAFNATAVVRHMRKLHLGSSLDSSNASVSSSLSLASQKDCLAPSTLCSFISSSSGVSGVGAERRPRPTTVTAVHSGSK
Sequence of 5'-AMP-activated protein kinase catalytic subunit alpha-2 (Homo sapiens) (P54646 whole entry, looked up): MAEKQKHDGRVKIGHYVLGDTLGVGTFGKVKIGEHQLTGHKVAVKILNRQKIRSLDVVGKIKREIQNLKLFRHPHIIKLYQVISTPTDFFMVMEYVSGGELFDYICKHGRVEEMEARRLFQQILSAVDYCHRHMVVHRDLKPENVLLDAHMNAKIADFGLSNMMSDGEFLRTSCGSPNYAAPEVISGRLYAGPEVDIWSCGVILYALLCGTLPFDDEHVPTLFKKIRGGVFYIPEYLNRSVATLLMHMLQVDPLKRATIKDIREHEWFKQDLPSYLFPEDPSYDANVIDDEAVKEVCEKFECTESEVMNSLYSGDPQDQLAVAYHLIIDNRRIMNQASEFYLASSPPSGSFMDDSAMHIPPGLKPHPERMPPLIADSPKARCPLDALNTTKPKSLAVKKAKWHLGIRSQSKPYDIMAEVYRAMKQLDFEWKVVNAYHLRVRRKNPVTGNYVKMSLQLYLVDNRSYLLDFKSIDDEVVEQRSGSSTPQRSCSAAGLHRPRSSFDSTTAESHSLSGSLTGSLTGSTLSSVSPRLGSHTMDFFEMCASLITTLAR
Sequence of Calcium/calmodulin-dependent protein kinase type II subunit delta (Homo sapiens) (Q13557 whole entry): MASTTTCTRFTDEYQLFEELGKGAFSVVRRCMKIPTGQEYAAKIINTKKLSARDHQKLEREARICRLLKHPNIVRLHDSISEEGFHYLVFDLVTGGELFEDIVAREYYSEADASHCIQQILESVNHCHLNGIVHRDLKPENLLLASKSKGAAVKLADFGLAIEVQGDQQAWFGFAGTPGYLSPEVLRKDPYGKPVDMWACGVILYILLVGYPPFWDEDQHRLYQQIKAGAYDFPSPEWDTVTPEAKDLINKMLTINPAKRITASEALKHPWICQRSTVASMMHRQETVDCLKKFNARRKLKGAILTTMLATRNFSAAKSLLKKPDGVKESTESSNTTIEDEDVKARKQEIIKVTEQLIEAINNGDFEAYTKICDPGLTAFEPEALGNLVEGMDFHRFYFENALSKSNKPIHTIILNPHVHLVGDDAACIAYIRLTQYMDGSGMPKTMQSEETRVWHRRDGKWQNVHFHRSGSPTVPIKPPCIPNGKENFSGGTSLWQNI
Sequence of Serine/threonine-protein kinase Chk2 (Homo sapiens) (O96017 whole entry): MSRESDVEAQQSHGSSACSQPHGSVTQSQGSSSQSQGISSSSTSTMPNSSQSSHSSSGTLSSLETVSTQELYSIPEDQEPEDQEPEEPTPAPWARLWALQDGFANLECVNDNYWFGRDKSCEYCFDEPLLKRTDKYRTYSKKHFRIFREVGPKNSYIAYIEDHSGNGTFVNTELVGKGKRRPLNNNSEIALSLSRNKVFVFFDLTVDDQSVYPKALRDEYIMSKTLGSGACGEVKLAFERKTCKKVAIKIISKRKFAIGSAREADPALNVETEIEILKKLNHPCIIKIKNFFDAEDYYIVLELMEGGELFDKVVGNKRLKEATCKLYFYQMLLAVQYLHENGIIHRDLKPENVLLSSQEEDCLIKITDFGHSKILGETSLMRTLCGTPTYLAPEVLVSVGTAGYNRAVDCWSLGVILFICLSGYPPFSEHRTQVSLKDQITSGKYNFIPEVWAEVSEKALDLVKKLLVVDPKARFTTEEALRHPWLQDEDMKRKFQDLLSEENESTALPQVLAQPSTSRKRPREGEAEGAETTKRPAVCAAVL

SMILES | inhibition [1] [%] | inhibition [2] [%] | inhibition [3] [%] | inhibition [4] [%] | inhibition [5] [%] | inhibition [6] [%] | inhibition [7] [%] | inhibition [8] [%] | inhibition [9] [%] | inhibition [10] [%] | inhibition [11] [%] | inhibition [12] [%] | inhibition [13] [%] | inhibition [14] [%] | inhibition [15] [%] | inhibition [16] [%] | inhibition [17] [%] | inhibition [18] [%] | inhibition [19] [%] | inhibition [20] [%]
COc1cc(Nc2nccc(Nc3ccc4c(C)n[nH]c4c3)n2)cc(OC)c1OC | 5.95 | 10.4 | 35.5 | 3.57 | 3.29 | 2.02 | 1.97 | 3.39 | 6.21 | 4.54 | 4.38 | 3.41 | 3.54 | 1.45 | 4.68 | 1.45 | 3.35 | 1.73 | 9.02 | 1.68
Cc1ccc(O)cc1Nc1ccnc2cc(-c3ccccn3)ccc12 | 6.05 | 4.17 | 7.44 | 3.63 | 5.99 | 3.25 | 3.89 | 1.22 | 1.32 | 6.72 | 5.11 | 4.51 | 6.51 | -0.2 | 0.26 | 4.18 | 4.5 | 3.95 | 5.81 | 3.99
CCCN1CCC(c2ccc(Nc3nc(Nc4cc(F)ccc4C(N)=O)c4cc[nH]c4n3)c(OC)c2)CC1 | 13.2 | 31.8 | 62.8 | 0.82 | 2.49 | 2.24 | 6.88 | 22.9 | 71.5 | 8.79 | 43.6 | 20.9 | 71 | 7.54 | 37.9 | 0.91 | 10.7 | 58.3 | 80.9 | 3.52
Fc1ccc(-c2nn3ccccc3c2-c2ccncc2)cc1 | 2.49 | -0.02 | 1.09 | 0.59 | 1.1 | 1.69 | 0.78 | 0.87 | 1.9 | 3.85 | 0.25 | 0.43 | 2.99 | 1.16 | 1.98 | 0.22 | -0.04 | -0.38 | 0.19 | 0.72
CCn1c(-c2nonc2N)nc2c(C#CC(C)(C)O)nc(OC[C@H](N)c3ccccc3)cc21 | 15 | 7 | 47.3 | 0.45 | 1.15 | -0.02 | 5.58 | 0.96 | 4.5 | 2.34 | 6.26 | 4.52 | 8.64 | -0.61 | 4.09 | 2.81 | 9.89 | 4.7 | 11.3 | 2.88
Clc1ccc(-c2nn3ncccc3c2-c2ccnc(Nc3ccccc3)n2)cc1 | 2.26 | 0.79 | 4.21 | 0.06 | 1.52 | -0.16 | -0.21 | 2.4 | 1.17 | 0.95 | 0.86 | 1.7 | 1.08 | 4.89 | -0.99 | -0.54 | -0.93 | 0.52 | 1.08 | 0.42
CS(=O)(=O)CCNCc1coc(-c2ccc3ncnc(Nc4ccc(OCc5ccccc5)cc4)c3c2)c1 | 4.29 | 2.46 | 3.61 | 1.86 | -1.55 | 1.32 | 3.39 | 0.92 | 2.2 | 2.93 | 6.16 | 2.95 | 3.61 | 2.14 | 3.11 | 1.85 | 3.43 | 5.28 | 28.8 | 2.7
COc1ccc(-c2nn3ncccc3c2-c2ccnc(Nc3ccc4c(c3)OCCO4)n2)cc1 | 0.38 | -0.71 | 2.67 | -0.94 | 2.44 | 0.33 | 1.64 | 9.78 | 0.03 | 0.38 | -2.04 | 0.97 | 0.2 | 1.75 | -0.47 | -2.62 | -1.19 | -1.05 | 0.02 | 2.51
CN(C)CCOc1ccc(-c2nc(-c3ccncc3)c(-c3ccc4c(c3)CC/C4=N\O)[nH]2)cc1 | 2.75 | 1.23 | 8.79 | -0.13 | 1.11 | 0.6 | 3.51 | 0.25 | 1.72 | 2.79 | 2.29 | 1.28 | 1.23 | 0.04 | -0.88 | 2.48 | 5.39 | 1.94 | 4.06 | 3.99
COC(=O)Nc1nc2ccc(Oc3ccc(NC(=O)Nc4cccc(Cl)c4)cc3)cc2[nH]1 | 2.32 | 1.13 | -0.04 | -0.24 | -0.19 | 1.18 | 0.86 | 0.74 | 0.72 | -1.44 | -1.94 | 1.3 | 0.37 | 0.3 | -1.27 | -1.18 | -8.11 | 0.39 | 0.53 | 0.42
COC(=O)c1sc(-n2cnc3cc(OC)c(OC)cc32)cc1OCc1ccccc1C(F)(F)F | 5.51 | 18.4 | 47.1 | 0.92 | 2.12 | 2.43 | 4.63 | 0.66 | 2.52 | 5.18 | 5.27 | 4.25 | 11.3 | 1.9 | 11.2 | 1.72 | 2.67 | 3.73 | 4.65 | 0.08
Nc1nc(-c2ccc(F)cc2)c(-c2ccc3ncccc3n2)s1 | 3.37 | 3.85 | 7.09 | 1.97 | 3.32 | 2.41 | 5.28 | 0.67 | 0.5 | 4.42 | 4.65 | 4.16 | 4.81 | -0.44 | -0.24 | 3.9 | 5.94 | 3.09 | 4.06 | 4.26
COc1ccc2c(-c3ccnc(Nc4cccc(OC(F)(F)F)c4)n3)cnn2n1 | 5.72 | 6.86 | 30.7 | -1.42 | 3.33 | 2.27 | 3.88 | 0.18 | 2.77 | 4.78 | 3.59 | 2.75 | 5.82 | -0.96 | -0.82 | 3.59 | 5.26 | 3.11 | 5.21 | 5.2
